{
  "source": "PubChem BioAssay (EPA / NIEHS)",
  "note": "Inconclusive results are not listed. Active and inactive are the calls of the source. Rule for the calls, unless noted: active = hit-call score of the fitted dose curve at least 0.9, where 1 is the maximum; inconclusive = response in the unintended direction; inactive = score below 0.9.",
  "data": [
    {"read-out": "not listed separately", "test": "BSK_3C_TissueFactor: BioMAP Diversity Plus: 3C Assay for Tissue Factor Biomarker Activity (AID 2282997; active = hit-call score of the fitted dose curve at least 0.9, where 1 is the maximum; inactive = score below 0.9)", "settings": "BioMAP 3C HUVEC, tissue factor biomarker readout; actives raise or lower the signal", "summary_of_the_method": "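Tissue Factor measured by ELISA, 24 h after treatment of primary HUVEC in the BioMAP 3C setting.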", "values": [
      {"smiles": "CC(C)Cc1ccc(C(C)C(=O)O)cc1", "note": "(stereo not drawn)", "outcome": "inactive"},
      {"smiles": "CCCCCCCCCC(=O)OCC", "AC50": "28.7 µM (active)"},
      {"smiles": "CC1(C)[C@H](C=C(Cl)Cl)[C@H]1C(=O)OCc1cccc(Oc2ccccc2)c1", "outcome": "inactive"},
      {"smiles": "CC(C)(CO)CO", "outcome": "inactive"},
      {"smiles": "CCCCCCCC1CCCC1=O", "note": "(stereo not drawn)", "AC50": "33 µM (active)"}
    ]},
    {"read-out": "not listed separately", "test": "BSK_3C_uPAR: BioMAP Diversity Plus: 3C Assay for Urokinase-type plasminogen activator receptor (uPAR) Biomarker Activity (AID 2282998; active = hit-call score of the fitted dose curve at least 0.9, where 1 is the maximum; inactive = score below 0.9)", "settings": "BioMAP 3C HUVEC, uPAR biomarker ELISA; actives raise or lower the signal", "summary_of_the_method": "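Dose primary human umbilical vein endothelial cells, incubate 24 h, measure cell-surface uPAR by ELISA, then fit the signal in both directions against the DMSO negative control.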", "values": [
      {"smiles": "CC(C)Cc1ccc(C(C)C(=O)O)cc1", "note": "(stereo not drawn)", "outcome": "inactive"},
      {"smiles": "CCCCCCCCCC(=O)OCC", "AC50": "29.1 µM (active)"},
      {"smiles": "CC1(C)[C@H](C=C(Cl)Cl)[C@H]1C(=O)OCc1cccc(Oc2ccccc2)c1", "outcome": "inactive"},
      {"smiles": "CC(C)(CO)CO", "outcome": "inactive"},
      {"smiles": "CCCCCCCC1CCCC1=O", "note": "(stereo not drawn)", "AC50": "34.5 µM (active)"}
    ]},
    {"read-out": "not listed separately", "test": "BSK_4H_Eotaxin3: BioMAP Diversity Plus: 4H Assay for Eotaxin 3 Biomarker Activity (AID 2283000; active = hit-call score of the fitted dose curve at least 0.9, where 1 is the maximum; inactive = score below 0.9;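 for outcome: CCL26 protein level quantified by ELISA in parallel with SRB cytotoxicity check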)", "settings": "primary human endothelial cells (HUVEC); actives raise or lower the signal", "summary_of_the_method": "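Eotaxin-3 (CCL26) levels were measured by ELISA in HUVEC primary cultures 24 h post-dosing. Gain or loss of signal was fitted in both directions, with DMSO serving as baseline and negative control.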", "values": [
      {"smiles": "CC(C)Cc1ccc(C(C)C(=O)O)cc1", "note": "(stereo not drawn)", "outcome": "inactive"},
      {"smiles": "CCCCCCCCCC(=O)OCC", "AC50": "34.3 µM (active)"},
      {"smiles": "CC1(C)[C@H](C=C(Cl)Cl)[C@H]1C(=O)OCc1cccc(Oc2ccccc2)c1", "outcome": "inactive"},
      {"smiles": "CC(C)(CO)CO", "outcome": "inactive"},
      {"smiles": "CCCCCCCC1CCCC1=O", "note": "(stereo not drawn)", "AC50": "31.9 µM (active)"}
    ]},
    {"target": "human Peroxisome Proliferator-activated Receptor alpha (PPARa), PPARA (gene 5465) (UniProt Q07869)", "sequence (Q07869 whole entry, looked up, the tested form may be a part)": "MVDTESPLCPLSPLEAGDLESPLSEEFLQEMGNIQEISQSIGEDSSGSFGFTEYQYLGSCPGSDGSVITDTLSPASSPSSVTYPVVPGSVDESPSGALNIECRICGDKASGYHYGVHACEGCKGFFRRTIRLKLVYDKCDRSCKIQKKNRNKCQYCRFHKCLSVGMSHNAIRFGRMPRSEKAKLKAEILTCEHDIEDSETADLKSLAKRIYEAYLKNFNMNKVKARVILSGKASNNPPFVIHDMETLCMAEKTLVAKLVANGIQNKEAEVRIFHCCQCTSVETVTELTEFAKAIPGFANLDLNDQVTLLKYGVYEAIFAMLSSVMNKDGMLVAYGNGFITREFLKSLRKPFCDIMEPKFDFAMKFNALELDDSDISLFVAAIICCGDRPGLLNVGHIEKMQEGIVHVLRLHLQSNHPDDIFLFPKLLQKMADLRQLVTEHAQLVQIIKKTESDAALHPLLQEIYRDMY", "test": "ATG_PPARa_TRANS: Attagene TRANS-FACTORIAL HepG2 Assay for human Peroxisome Proliferator-activated Receptor alpha (PPARa) (AID 2283001);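 for AC50: potency for gain of reporter signal over DMSO so agonist or activator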", "settings": "not given", "summary_of_the_method": "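Transient HepG2 transfection, GAL4-UAS reporters, NR-Gal4 chimeras; 24 h compound exposure. Readout: reporter transcripts by RT-PCR, 6-FAM primer extension, HpaI digest, capillary electrophoresis. Positive direction vs DMSO baseline.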", "values": [
      {"smiles": "CC(=O)OC(C)(C)C", "outcome": "inactive"},
      {"smiles": "C=CCCCCCCCCC(=O)OCC", "outcome": "inactive"},
      {"smiles": "CCCCCC1CCC(=O)O1", "note": "(stereo not drawn)", "outcome": "inactive"},
      {"smiles": "CCCCCCCCCCCCCC(=O)OCC", "outcome": "inactive"},
      {"smiles": "CC(=O)CCc1ccc(O)cc1", "outcome": "inactive"},
      {"smiles": "CCCCCc1cccc(=O)o1", "outcome": "inactive"},
      {"smiles": "CC(CO)c1ccccc1", "note": "(stereo not drawn)", "outcome": "inactive"},
      {"smiles": "CC(=O)Oc1c(C)c(C)c2c(c1C)CC[C@@](C)(CCC[C@H](C)CCC[C@H](C)CCCC(C)C)O2", "outcome": "inactive"},
      {"smiles": "CC(C)Cc1ccc(C(C)C(=O)O)cc1", "note": "(stereo not drawn)", "AC50": "31 µM (active)"},
      {"smiles": "CC1=C(C=O)C(C)(C)CCC1", "outcome": "inactive"},
      {"smiles": "O=C(O)C1=NN(c2ccc(S(=O)(=O)O)cc2)C(=O)C1", "outcome": "inactive"},
      {"smiles": "CCCCOCC(C)OCC(C)O", "note": "(stereo not drawn)", "outcome": "inactive"},
      {"smiles": "CCCCC/C=C\\C=C\\C(=O)OCC", "outcome": "inactive"},
      {"smiles": "C=CC(O)CCCCC", "note": "(stereo not drawn)", "outcome": "inactive"},
      {"smiles": "CCCCCCCCCC(=O)OCC", "AC50": "64.9 µM (active)"},
      {"smiles": "O=S1(=O)CC=CC1", "outcome": "inactive"},
      {"smiles": "CCC(=O)OC(C)(C)C1CC=C(C)CC1", "note": "(stereo not drawn)", "outcome": "inactive"},
      {"smiles": "C=CCOC(=O)/C=C\\C(=O)OCC=C", "AC50": "27.5 µM (active)"},
      {"smiles": "C=CC(C)(CCC=C(C)C)OC(=O)CC", "note": "(stereo not drawn)", "outcome": "inactive"},
      {"smiles": "CCCCOCCOCCOCCO", "outcome": "inactive"},
      {"smiles": "CCC(C)C1CCCCC1=O", "note": "(stereo not drawn)", "outcome": "inactive"},
      {"smiles": "C/C=C(\\C)C(=O)OC/C=C(\\C)CCC=C(C)C", "outcome": "inactive"},
      {"smiles": "CCCCCCCC1CCCC1=O", "note": "(stereo not drawn)", "outcome": "inactive"}
    ]}
  ]
}
